The sample as a whole holds a higher share of hits than the screen did.
HT1080 IDH1KD tx: qHTS for induction of synthetic lethality in tumor cells producing 2HG: qHTS for the HT-1080-IDH1KD cell line. HT-1080 IDH1 knockdown viability, ATP luminescence, 48 h. Potency, µM (highest dose often 46.1 µM), inactives show at the top dose activity, negative = toxicity, actives largely listed as cytotoxic. 2% of 360,000 active. AID 686971, 2013;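 further: potency means the concentration at half of the fitted maximal effect; 0% = DMSO wells and -100% = cell-free medium wells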
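Using the IDH1-knockdown HT-1080 line run in the same batch and compound series as the NT line, viability after 48 h at 37 °C was determined by CellTiter-Glo luminescence and expressed as % activity.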
TDP1 cell noCPT: qHTS for Inhibitors of human tyrosyl-DNA phosphodiesterase 1 (TDP1): qHTS in cells in absence of CPT | AID 686978, 2013 | DT40 Tdp1-/- hTDP1 cells, no CPT, ATP luminescence, 48 h | 15% of 420,000 active | Potency, µM (highest dose often 46.2 µM), without a hit: top-dose activity change, negative = growth inhibition, hits mostly inhibitors; further: potency means the concentration at half of the fitted maximal effect; nearly all actives have a fitted effect of over 55% in size
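Cells were dispensed at 400 per well, compounds added by pin tool, plates incubated ≥48 hr at 37 °C, then CellTiter-Glo added for 30 min at room temperature before luminescence reading. Line: DT40 Tdp1-/- complemented with hTDP1; camptothecin omitted.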
TDP1 cell CPT: qHTS for Inhibitors of human tyrosyl-DNA phosphodiesterase 1 (TDP1): qHTS in cells in presence of CPT | chicken DT40 Tdp1-/-;hTDP1 cells + 20 nM CPT, ATP luminescence, 48 h | Potency, µM (top dose mostly 46.2 µM), inactives show top-dose activity change, negative = growth inhibition, most hits filed as inhibitors | AID 686979, 2013 | 12% of 420,000 active; further: potency means the concentration at half of the fitted maximal effect; nearly all actives have a fitted effect of over 55% in size
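Chicken DT40 Tdp1-/- cells stably complemented with human TDP1 were seeded at 400 cells/well in medium containing 20 nM camptothecin, exposed to pin-transferred compounds, and grown at 37 °C for at least 48 hr. Viability was read as ATP luminescence.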
IL1B secr inh: qHTS for Inhibitors of Inflammasome Signaling: IL-1-beta AlphaLISA Primary Screen. THP-1 LPS/ATP IL-1B secretion, AlphaLISA, 16 h; stronger effect = lower value. activity change, % at 57.5 µM. 4.7% of 360,000 active. AID 743279, 2014; in the data active means activity change below about -50%; inconclusive means mostly about -30% to -49%
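THP-1 cells pretreated 1 hr with compounds (up to 57.5 uM final), then stimulated with LPS (250 ng/mL final) plus ATP (1.25 mM final); secreted IL-1B measured by AlphaLISA after 16 hr, decreased signal indicating inhibition.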
12-LOX inh: Primary qHTS assay for inhibitors of human arachidonate 12S-lipoxygenase (ALOX12): Round 2. Polyunsaturated fatty acid lipoxygenase ALOX12 (Homo sapiens), P18054. purified 12hLO, xylenol orange hydroperoxide absorbance. Potency, µM (top dose mostly 108 µM), for the others: at the top dose activity change, negative = inhibition, actives largely listed as inhibitors. 1.1% of 580,000 active. AID 1671190, 2021; further: potency means the concentration at half of the fitted maximal effect
Target sequence (P18054 whole entry, looked up): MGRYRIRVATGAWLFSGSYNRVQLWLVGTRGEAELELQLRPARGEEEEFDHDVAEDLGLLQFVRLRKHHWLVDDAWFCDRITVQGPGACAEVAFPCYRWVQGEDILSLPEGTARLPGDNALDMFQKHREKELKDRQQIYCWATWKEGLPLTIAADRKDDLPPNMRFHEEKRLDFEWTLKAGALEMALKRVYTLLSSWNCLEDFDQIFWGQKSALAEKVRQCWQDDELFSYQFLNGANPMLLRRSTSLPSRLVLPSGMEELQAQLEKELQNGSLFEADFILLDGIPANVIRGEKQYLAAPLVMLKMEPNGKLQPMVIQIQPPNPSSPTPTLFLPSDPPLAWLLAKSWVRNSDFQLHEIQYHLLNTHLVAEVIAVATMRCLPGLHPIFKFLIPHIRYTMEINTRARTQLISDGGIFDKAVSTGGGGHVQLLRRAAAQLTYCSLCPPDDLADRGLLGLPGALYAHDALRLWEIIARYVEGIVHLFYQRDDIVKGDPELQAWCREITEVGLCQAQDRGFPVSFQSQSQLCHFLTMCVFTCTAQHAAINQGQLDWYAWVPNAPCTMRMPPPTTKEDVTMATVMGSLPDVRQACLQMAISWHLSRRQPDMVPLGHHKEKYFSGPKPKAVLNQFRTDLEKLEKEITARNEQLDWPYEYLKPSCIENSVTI
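Hydroperoxide product was detected by ferrous iron/xylenol orange as the 573 to 405 nm absorbance ratio. Arachidonic acid at 40 uM (final) was turned over for 30 min at room temperature by 150 nM human 12hLO, pH 7.0 Hepes buffer, after 15 min compound preincubation.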
HT1080NT lethal: qHTS for induction of synthetic lethality in tumor cells producing 2HG: qHTS for the HT-1080-NT fibrosarcoma cell line; 1.6% of 360,000 active; Potency, µM (top dose mostly 46.1 µM), for inactives: top-dose activity, negative = less viability, hits mostly cytotoxic; HT-1080-NT fibrosarcoma viability, CellTiter-Glo ATP luminescence, 48 h;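 further: NT is the 2HG producing partner of a matched IDH1 knockdown line; potency means the concentration at half of the fitted maximal effect; 0% = DMSO-treated cells and -100% = media-only wells without cells; nearly all actives have a fitted effect of over 55% in size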
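HT-1080-NT fibrosarcoma cells (2HG-overproducing), 750 cells/well in RPMI with 5% FBS, dosed after 2 h and incubated 48 h at 37C. CellTiter-Glo luminescence normalized to DMSO and no-cell wells; concentration-response curves fitted and classed.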
An asterisk follows results filed as active. Unless noted, the call rests on the fitted dose curve; in most records, active means well fitted curve in the direction sought with a large enough effect; inconclusive means small, poorly fitted or top-dose-only effect, or another doubt; inactive means no such curve, though single readings can be large; an effect the other way counts as inactive or inconclusive. Unless noted, on the % scale 0 is the no-effect control and ±100 the full control effect.

CC1(C)CC2(CC(c3ccccc3F)c3ccc(O)c(O)c3O2)NC(=S)N1 (stereo not given) was read as HT1080 IDH1KD tx -1%, TDP1 cell noCPT 23µM*, TDP1 cell CPT inconclusive, IL1B secr inh -6, 12-LOX inh -52% and HT1080NT lethal -10%.
Cc1ccc(Nc2cc(C(=O)N3CCOCC3)c3ccccc3n2)cc1C was read as 12-LOX inh 4%.
For CC(=O)c1ccc(NC(=S)NC(C)c2ccc(Cl)cc2Cl)cc1 (stereo not given) the results were HT1080 IDH1KD tx inconclusive, TDP1 cell noCPT 29µM*, TDP1 cell CPT inconclusive, IL1B secr inh -73*, 12-LOX inh inconclusive and HT1080NT lethal inconclusive.
`CSCCC(c1nc2ccccc2[nH]1)n1c(=O)c(-c2cc3ccccc3[nH]2)nc2ccccc21` (stereo not given) gave HT1080 IDH1KD tx inconclusive, TDP1 cell noCPT inconclusive, TDP1 cell CPT inconclusive, IL1B secr inh -17, 12-LOX inh -24% and HT1080NT lethal inconclusive.
Screening CCCOc1ccc(C(O)(CCN2CCCCC2)c2ccccc2OC)cc1 (stereo not given) returned HT1080 IDH1KD tx inconclusive, TDP1 cell noCPT 15µM*, TDP1 cell CPT 18µM*, IL1B secr inh -27, 12-LOX inh -11% and HT1080NT lethal inconclusive.
Screening CCOc1ccc(NS(=O)(=O)c2ccc(C(=O)NCC(c3ccc(OC)cc3)N3CCCC3)cc2)cc1 (stereo not given) returned HT1080 IDH1KD tx 1%, TDP1 cell noCPT 13µM*, TDP1 cell CPT inconclusive, IL1B secr inh 0, 12-LOX inh -23% and HT1080NT lethal -4%.
`Cn1ncc2c(Nc3ccc(Cl)c(Cl)c3)ncnc21` gave HT1080 IDH1KD tx 2%, TDP1 cell noCPT inconclusive, TDP1 cell CPT inconclusive, IL1B secr inh 35, 12-LOX inh -17% and HT1080NT lethal 0%.
Screening COC(=O)C[C@H]1c2cc(F)cc(F)c2S(=O)(=O)N1C1CCN(Cc2ccccc2)CC1 returned HT1080 IDH1KD tx -8%, TDP1 cell noCPT 6.5µM*, TDP1 cell CPT 9.2µM*, IL1B secr inh -1, 12-LOX inh inconclusive and HT1080NT lethal 0%.
CSc1ccccc1-n1nnnc1SCC(=O)Nc1cc(C)ccc1C was read as HT1080 IDH1KD tx -2%, TDP1 cell noCPT inconclusive, TDP1 cell CPT -18%, IL1B secr inh -51*, 12-LOX inh 0% and HT1080NT lethal 7%.
`N#Cc1nc(-c2ccccc2)oc1N1CCN(Cc2ccccc2)CC1` gave 12-LOX inh -11%.
`O=C(NCCCCc1ccccc1)c1cccc([N+](=O)[O-])c1` gave HT1080 IDH1KD tx 0%, TDP1 cell noCPT 16µM*, TDP1 cell CPT 18µM*, IL1B secr inh -5, 12-LOX inh 38% and HT1080NT lethal 19%.
Nc1ccn(C2C=CC(CO)O2)c(=O)n1 (stereo not given) was read as HT1080 IDH1KD tx -1%, TDP1 cell noCPT 8%, TDP1 cell CPT -12%, 12-LOX inh -2% and HT1080NT lethal 3%.
Screening COc1ccc(N2C(=O)CSC23C(=O)N(CC(=O)NCc2ccccc2)c2ccccc23)cc1 (stereo not given) returned TDP1 cell noCPT inconclusive, TDP1 cell CPT -5% and 12-LOX inh -5%.
Screening CC(C)(C)c1ccc(NC(=O)c2ccc(CN3CCCC3=O)cc2)cc1 returned 12-LOX inh 1%.

Bioassay records (PubChem)
